Test results as given in the supplement of paper PMC8728848.
This is one part of a sample in which the strongest signals are shown more often than they occur.

Legend:
Assay in all cases: glycan array binding signal (z-score within array); higher = stronger binding
Conditions in all cases: glycan notation: IUPAC condensed, linker removed
Fuc(a1-2)Gal(b1-3)GalNAc = target: Fuc(a1-2)Gal(b1-3)GalNAc
Summary of the method: (§1)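 The Consortium for Functional Glycomics database supplied 3228 glycan arrays, of which those lacking an available protein sequence were dropped. The binding signal, a within-array Z-score, was averaged across arrays of the same protein sequence and across linkers. Negative scores can be read as non-binding.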

[1] = target: Fuc(a1-2)Gal(b1-4)GlcNAc(b1-3)Gal(b1-4)GlcNAc
Summary of the method: as §1

[2] = target: Fuc(a1-2)[GalNAc(a1-3)]Gal
Summary of the method: as §1

[3] = target: Fuc(a1-2)[GalNAc(b1-3)]Gal
Summary of the method: as §1

Gal(a1-3)Gal = target: Gal(a1-3)Gal
Summary of the method: as §1

Gal(a1-6)Glc = target: Gal(a1-6)Glc
Summary of the method: as §1

[4] = target: Gal(b1-3)GalNAc(b1-4)Gal(b1-4)Glc
Summary of the method: as §1

[5] = target: Gal(b1-3)[Fuc(a1-4)]GlcNAc(b1-3)Gal(b1-4)GlcNAc
Summary of the method: as §1

Gal(b1-4)Glc = target: Gal(b1-4)Glc
Summary of the method: as §1

[6] = target: Gal(b1-4)GlcNAc(b1-6)Gal(b1-4)GlcNAc(b1-6)GalNAc
Summary of the method: as §1

Gal3S(b1-3)GlcNAc = target: Gal3S(b1-3)GlcNAc
Summary of the method: as §1

Gal3S(b1-4)Glc6S = target: Gal3S(b1-4)Glc6S
Summary of the method: as §1

Gal3S6S(b1-4)GlcNAc6S = target: Gal3S6S(b1-4)GlcNAc6S
Summary of the method: as §1

[7] = target: Man(a1-3)[Man(a1-6)]Man(a1-6)[Man(a1-3)]Man(b1-4)GlcNAc(b1-4)GlcNAc
Summary of the method: as §1

[8] = target: Neu5Ac(a2-3)Gal(b1-4)GlcNAc(b1-3)Gal(b1-4)GlcNAc(b1-3)Gal(b1-4)GlcNAc
Summary of the method: as §1

[9] = target: Neu5Gc(a2-3)Gal(b1-3)[Fuc(a1-4)]GlcNAc
Summary of the method: as §1

[10] = target: Neu5Gc(a2-3)Gal(b1-4)GlcNAc
Summary of the method: as §1

[11] = target: Fuc(a1-2)Gal(b1-3)GalNAc(a1-3)[Fuc(a1-2)]Gal(b1-4)Glc
Summary of the method: as §1

[12] = target: Fuc(a1-2)Gal(b1-3)GalNAc(b1-4)[Neu5Ac(a2-3)]Gal(b1-4)Glc
Summary of the method: as §1

[13] = target: Fuc(a1-2)Gal(b1-3)[Fuc(a1-4)]GlcNAc
Summary of the method: as §1

[14] = target: Fuc(a1-2)Gal(b1-3)[Fuc(a1-4)]GlcNAc(b1-3)[Gal(b1-4)GlcNAc(b1-6)]Gal(b1-4)Glc
Summary of the method: as §1

[15] = target: Fuc(a1-2)Gal(b1-4)[Fuc(a1-3)]GlcNAc(b1-2)Man(a1-3)[Fuc(a1-2)Gal(b1-4)[Fuc(a1-3)]GlcNAc(b1-2)Man(a1-6)]Man(b1-4)GlcNAc(b1-4)GlcNAc
Summary of the method: as §1

[16] = target: Fuc(a1-2)Gal(b1-4)[Fuc(a1-3)]GlcNAc(b1-3)Gal(b1-4)[Fuc(a1-3)]GlcNAc(b1-3)Gal(b1-4)[Fuc(a1-3)]GlcNAc
Summary of the method: as §1

[17] = target: Fuc(a1-2)[GalNAc(a1-3)]Gal(b1-4)GlcNAc
Summary of the method: as §1

[18] = target: Fuc(a1-3)[Gal(b1-4)]GlcNAc(b1-3)GalNAc
Summary of the method: as §1

[19] = target: Gal(a1-3)Gal(b1-3)[Fuc(a1-4)]GlcNAc(b1-2)Man(a1-3)[Gal(a1-3)Gal(b1-3)[Fuc(a1-4)]GlcNAc(b1-2)Man(a1-6)]Man(b1-4)GlcNAc(b1-4)GlcNAc
Summary of the method: as §1

Gal(a1-3)Gal(b1-4)Glc = target: Gal(a1-3)Gal(b1-4)Glc
Summary of the method: as §1

[20] = target: Gal(a1-3)Gal(b1-4)GlcNAc(b1-3)GalNAc
Summary of the method: as §1

[21] = target: Gal(a1-3)[Gal(a1-4)]Gal(b1-4)GlcNAc
Summary of the method: as §1

Gal(a1-4)Gal(b1-4)GlcNAc = target: Gal(a1-4)Gal(b1-4)GlcNAc
Summary of the method: as §1

Gal(a1-4)GlcNAc = target: Gal(a1-4)GlcNAc
Summary of the method: as §1

[22] = target: Gal(b1-3)GalNAc(a1-3)[Fuc(a1-2)]Gal(b1-4)Glc
Summary of the method: as §1

Gal(b1-3)GlcNAc = target: Gal(b1-3)GlcNAc
Summary of the method: as §1

[23] = target: Gal(b1-3)GlcNAc(b1-3)Gal(b1-4)GlcNAc
Summary of the method: as §1

[24] = target: Gal(b1-4)GlcNAc(b1-2)Man(a1-3)[Gal(b1-4)GlcNAc(b1-2)Man(a1-6)]Man(b1-4)GlcNAc(b1-4)GlcNAc
Summary of the method: as §1

[25] = target: Gal(b1-4)GlcNAc(b1-2)Man(a1-6)[GlcNAc(b1-2)Man(a1-3)]Man(b1-4)GlcNAc(b1-4)GlcNAc
Summary of the method: as §1

GalNAc(a1-3)Gal = target: GalNAc(a1-3)Gal
Summary of the method: as §1

GalNAc(b1-3)GalNAc = target: GalNAc(b1-3)GalNAc
Summary of the method: as §1

GalNAc(b1-4)GlcNAc = target: GalNAc(b1-4)GlcNAc
Summary of the method: as §1

[26] = target: GlcNAc(a1-4)Gal(b1-3)GlcNAc
Summary of the method: as §1

[27] = target: GlcNAc(b1-2)Gal(b1-3)GalNAc
Summary of the method: as §1

[28] = target: GlcNAc(b1-2)Man(a1-3)[GlcNAc(b1-2)Man(a1-6)]Man(b1-4)GlcNAc(b1-4)GlcNAc
Summary of the method: as §1

Kdn(a2-3)Gal(b1-3)GlcNAc = target: Kdn(a2-3)Gal(b1-3)GlcNAc
Summary of the method: as §1

[29] = target: Kdn(a2-3)Gal(b1-4)[Fuc(a1-3)]GlcNAc
Summary of the method: as §1

Kdn(a2-6)Gal(b1-4)GlcNAc = target: Kdn(a2-6)Gal(b1-4)GlcNAc
Summary of the method: as §1

[30] = target: Man(a1-2)Man(a1-2)Man(a1-6)[Man(a1-3)]Man
Summary of the method: as §1

Man(a1-2)Man(a1-3)Man = target: Man(a1-2)Man(a1-3)Man
Summary of the method: as §1

Man(a1-3)[Man(a1-6)]Man = target: Man(a1-3)[Man(a1-6)]Man
Summary of the method: as §1

[31] = target: Man(a1-3)[Man(a1-6)]Man(a1-6)[Man(a1-3)]Man
Summary of the method: as §1

[32] = target: Neu5Ac(a2-3)Gal(b1-4)[Fuc(a1-3)]GlcNAc(b1-3)GalNAc
Summary of the method: as §1

Neu5Ac(a2-6)Gal = target: Neu5Ac(a2-6)Gal
Summary of the method: as §1

[33] = target: Neu5Ac(a2-6)Gal(b1-4)GlcNAc(b1-3)GalNAc
Summary of the method: as §1

Neu5Ac(a2-6)GalNAc = target: Neu5Ac(a2-6)GalNAc
Summary of the method: as §1

[34] = target: Neu5Ac(a2-6)GlcNAc(b1-4)GlcNAc
Summary of the method: as §1

Neu5Ac(a2-8)Neu5Ac = target: Neu5Ac(a2-8)Neu5Ac
Summary of the method: as §1

[35] = target: Neu5Ac(a2-8)Neu5Ac(a2-3)[GalNAc(b1-4)]Gal(b1-4)Glc
Summary of the method: as §1

B1: LKITALY (Gibberella zeae) (protein)
chain: MGNFHESSNNIWLEDGHILHAECGNGEGDYVESTLDLDYYIGNDDGSFSWGGENFSGSASNITLDIEGDDNIPVLRAELNPMDGDPVEANVNLSERIGNDCGTLIFLA
glycan array binding signal (z-score) (Fuc(a1-2)Gal(b1-3)GalNAc): -0.361
glycan array binding signal (z-score) [1]: -0.364
glycan array binding signal (z-score) [2]: -0.347
glycan array binding signal (z-score) [3]: -0.36
glycan array binding signal (z-score) (Gal(a1-3)Gal): -0.354
glycan array binding signal (z-score) (Gal(a1-6)Glc): -0.352
glycan array binding signal (z-score) [4]: -0.358
glycan array binding signal (z-score) [5]: -0.337
glycan array binding signal (z-score) (Gal(b1-4)Glc): -0.357
glycan array binding signal (z-score) [6]: -0.342
glycan array binding signal (z-score) (Gal3S(b1-3)GlcNAc): 4.13
glycan array binding signal (z-score) (Gal3S(b1-4)Glc6S): 2.82
glycan array binding signal (z-score) (Gal3S6S(b1-4)GlcNAc6S): 3.55
glycan array binding signal (z-score) [7]: -0.347
glycan array binding signal (z-score) [8]: 3.85
glycan array binding signal (z-score) [9]: -0.358
glycan array binding signal (z-score) [10]: 3.69

B2: AcfC (Vibrio cholerae), Q57410 (protein)
chain: MKSKNRFLLISLLSFSTSVFADVNLYGPGGPHVPLIKVAESFEKSQSKRVNITFGPQATWNDKAKKNADILFGASEHSALAIAEGHSERFSKFNIHPVFMREAIILVKKGNPKNIKGMADLLKPGIGIVVNDGAGVSNTSGTAVWEDSVGRMKNVEKLQAFRSNIHVFAPNSGSARKAFVDGEDIDAWITWVDWAIANPTIGDMVRMEDEYRIYRDFNVVLAKNPSSEAIDFFDYLTKSKDAEAIFQHYGWFK
glycan array binding signal (z-score) (Fuc(a1-2)Gal(b1-3)GalNAc): 0.244
glycan array binding signal (z-score) [11]: -1.2
glycan array binding signal (z-score) [12]: -0.09
glycan array binding signal (z-score) [13]: 3.03
glycan array binding signal (z-score) [14]: 1.12
glycan array binding signal (z-score) [15]: 3.03
glycan array binding signal (z-score) [16]: 2.22
glycan array binding signal (z-score) [17]: -0.063
glycan array binding signal (z-score) [18]: 1.43
glycan array binding signal (z-score) [19]: 4.58
glycan array binding signal (z-score) (Gal(a1-3)Gal(b1-4)Glc): -0.864
glycan array binding signal (z-score) [20]: -0.809
glycan array binding signal (z-score) [21]: -0.149
glycan array binding signal (z-score) (Gal(a1-4)Gal(b1-4)GlcNAc): 0.091
glycan array binding signal (z-score) (Gal(a1-4)GlcNAc): 0.322
glycan array binding signal (z-score) [22]: 0.135
glycan array binding signal (z-score) (Gal(b1-3)GlcNAc): 0.247
glycan array binding signal (z-score) [23]: -0.979
glycan array binding signal (z-score) [24]: 3
glycan array binding signal (z-score) [25]: 0.212
glycan array binding signal (z-score) (Gal3S(b1-4)Glc6S): 0.515
glycan array binding signal (z-score) (GalNAc(a1-3)Gal): 0.334
glycan array binding signal (z-score) (GalNAc(b1-3)GalNAc): 0.05
glycan array binding signal (z-score) (GalNAc(b1-4)GlcNAc): 0.088
glycan array binding signal (z-score) [26]: 0.098
glycan array binding signal (z-score) [27]: -0.601
glycan array binding signal (z-score) [28]: 0.375
glycan array binding signal (z-score) (Kdn(a2-3)Gal(b1-3)GlcNAc): 0.128
glycan array binding signal (z-score) [29]: -0.465
glycan array binding signal (z-score) (Kdn(a2-6)Gal(b1-4)GlcNAc): -0.748
glycan array binding signal (z-score) [30]: -0.753
glycan array binding signal (z-score) (Man(a1-2)Man(a1-3)Man): -0.096
glycan array binding signal (z-score) (Man(a1-3)[Man(a1-6)]Man): -0.136
glycan array binding signal (z-score) [31]: 0.134
glycan array binding signal (z-score) [32]: 6.97
glycan array binding signal (z-score) (Neu5Ac(a2-6)Gal): 2.2
glycan array binding signal (z-score) [33]: -0.94
glycan array binding signal (z-score) (Neu5Ac(a2-6)GalNAc): -1.62
glycan array binding signal (z-score) [34]: -0.781
glycan array binding signal (z-score) (Neu5Ac(a2-8)Neu5Ac): 0.214
glycan array binding signal (z-score) [35]: -0.835
